In PubChem BioAssay AID1159580 (chemical genetic matrix, 2015):
“And” between values parts separate entries of the source, which are not always exact repeats. Identical values can stand only once. The whole screen tested about 5,500 compounds, of which about 2,000 (36%) were called active. About 18% were inconclusive and are not listed. No stated cut-off is given here; in the data, active means normalized growth mostly below about 0.91 (no sharp cut-off); inconclusive means no clear call, values can overlap the other calls; inactive means mostly above about 0.92. The list shows a part of the results.

Test: chemical genetic growth profiling, strain panel (AID 1159580);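 further: tested at 20 µM; growth read once vehicle control cultures reached saturation at 30 °C; 1 = growth at the plate median or of vehicle wells; lower values mean less growth of the strain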
Details: S. cerevisiae deletion strains, growth OD

Measured: normalized growth

O=C(O)[C@H](O)[C@@](O)(Cc1ccc(O)cc1)C(=O)O
inactive: locus YAL013W, strain DEP1, active compounds read low 1.04 | locus YAL021C, strain ccr4, active compounds read low 1 | locus YAL026C, strain drs2, active compounds read low 1 | locus YAL030W, strain snc1, active compounds read low 1.01 | locus YBL061C, strain skt5, active compounds read low 1.01 | locus YBR009C, strain hhf1, active compounds read low 1.01 | locus YBR021W, strain FUR4, active compounds read low 1.02 | locus YBR023C, strain chs3, active compounds read low 1.02 | locus YBR171W, strain sec66, active compounds read low 1.02 | locus YBR229C, strain ROT2, active compounds read low 1.02 | locus YBR231C, strain swc5, active compounds read low 1.01 | locus YBR279W, strain paf1, active compounds read low 1.01 | locus YCL011C, strain gbp2, active compounds read low 1.01 | locus YCL016C, strain dcc1, active compounds read low 1.02 | locus YCL029C, strain bik1, active compounds read low 1.02 | locus YCL061C, strain MRC1, active compounds read low 1.02 | locus YCL069W, strain vba3, active compounds read low 1 | locus YCR088W, strain abp1, active compounds read low 1.01 | locus YDL005C, strain med2, active compounds read low 0.996 | locus YDL035C, strain GPR1, active compounds read low 1.06 | locus YDL040C, strain nat1, active compounds read low 1 | locus YDL074C, strain BRE1, active compounds read low 1.06 | locus YDL101C, strain DUN1, active compounds read low 1.03 | locus YDL134C, strain PPH21, active compounds read low 1.02 | locus YDL185W, strain tfp1, active compounds read low 0.992 | locus YDL192W, strain arf1, active compounds read low 1.03 | locus YDR001C, strain nth1, active compounds read low 1.02 | locus YDR069C, strain doa4, active compounds read low 1.01 | locus YDR101C, strain arx1, active compounds read low 1.02 | locus YDR137W, strain rgp1, active compounds read low 1.03 | locus YDR159W, strain sac3, active compounds read low 1 | locus YDR162C, strain NBP2, active compounds read low 1.06 | locus YDR195W, strain ref2 0.989 | locus YDR297W, strain sur2, active compounds read low 1.01 | locus YDR318W, strain mcm21, active compounds read low 1.01 | locus YDR334W, strain swr1, active compounds read low 1.01 | locus YDR335W, strain msn5, active compounds read low 1 | locus YDR388W, active compounds read low 1 | locus YDR392W, strain spt3, active compounds read low 0.976 | locus YDR502C, strain sam2, active compounds read low 0.995 | locus YEL003W, strain gim4, active compounds read low 0.999 | locus YEL037C, strain rad23, active compounds read low 1 | locus YEL061C, strain CIN8 (second series), active compounds read low 0.999 | locus YER015W, strain faa2, active compounds read low 1 | locus YER016W, strain bim1, active compounds read low 1 | locus YER110C, active compounds read low 0.992 | locus YER111C, strain swi4, active compounds read low 1 | locus YER155C, strain BEM2 (second series), active compounds read low 1.01 | locus YER155C, strain BEM2, active compounds read low 1.01 | locus YER167W, strain BCK2, active compounds read low 1.02 | locus YFR010W, strain ubp6, active compounds read low 1.01 | locus YGL078C, strain dbp3, active compounds read low 1.01 | locus YGL086W, strain mad1, active compounds read low 1.01 | locus YGL167C, strain pmr1, active compounds read low 1.01 | locus YGL173C, strain kem1, active compounds read low 1.02 | locus YGL227W, strain vid30, active compounds read low 1.01 | locus YGL240W, strain doc1, active compounds read low 1.01 | locus YGL248W, strain PDE1, active compounds read low 1.03 | locus YGL253W, strain hxk2, active compounds read low 1.01 | locus YGR078C, strain PAC10, active compounds read low 1.03 | locus YGR135W, strain pre9, active compounds read low 0.987 | locus YGR252W, strain gcn5, active compounds read low 0.966 | locus YHR013C, strain ard1, active compounds read low 1.02 | locus YHR027C, strain rpn1, active compounds read low 1.02 | locus YHR030C, strain SLT2, active compounds read low 1.02 and 1.01 | locus YHR079C, strain IRE1 (second series), active compounds read low 1 | locus YHR079C, strain IRE1, active compounds read low 1 | locus YHR094C, strain hxt1, active compounds read low 0.999 | locus YHR129C, strain ARP1, active compounds read low 1.02 | locus YHR142W, strain chs7, active compounds read low 1.02 | locus YHR200W, strain rpn10, active compounds read low 0.996 | locus YIL066C, strain RNR3, active compounds read low 1.04 | locus YIL073C, strain SPO22, active compounds read low 1.05 | locus YIL125W, strain kgd1, active compounds read low 1.02 | locus YIR030C, strain dcg1, active compounds read low 1 | locus YJL092W, strain hpr5, active compounds read low 1.02 | locus YJL095W, strain BCK1 (second series), active compounds read low 1.01 | locus YJL095W, strain BCK1, active compounds read low 1.05 and 1.01 | locus YJL115W, strain asf1, active compounds read low 0.997 | locus YJL129C, strain trk1, active compounds read low 1.03 | locus YJL134W, strain LCB3, active compounds read low 1.02 | locus YJL154C, strain vps35, active compounds read low 1 | locus YJL164C, strain tpk1, active compounds read low 1.01 | locus YJL166W, strain qcr8, active compounds read low 1.01 | locus YJL168C, strain set2, active compounds read low 1 | locus YJL187C, strain SWE1 (second series), active compounds read low 1.04 | locus YJL187C, strain SWE1, active compounds read low 1.01 | locus YJR043C, strain POL32, active compounds read low 1.06
